# Assay results from the supplement of paper PMC7366291.
# Counter-ions that a name gives are not always drawn. ± gives the standard deviation of the averaged measurements.
# Test system: Danio rerio Tg(wt1b:EGFP) embryo, pronephros
# Assay: pronephric angle neck segment to proximal convoluted tubule (mean of left and right), fold change vs DMSO control; higher = larger pronephric angle
# Details: 25 µM; exposure: 24-48 hpf
# How it was run: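 Dechorionated Tg(wt1b:EGFP) zebrafish embryos were incubated at 28.5°C from 24 to 48 hpf with 25 μM compound in HEPES-buffered E3 containing 0.5% DMSO and 0.003% PTU. Distances and angles between 16 manually set points on maximum projections of dorsal pronephros images were measured in Fiji, with values over 2 SD from the feature mean excluded. Each feature is a fold change relative to the mean of same-day DMSO-treated embryos.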
row,Compound,pronephric angle neck segment
1,Cc1cnc(C(=O)O)c[n+]1[O-] [Acipimox],0.94922 ± 0.00089
2,CC(=O)OCC(=O)[C@@]1(O)CC[C@H]2[C@@H]3CCC4=CC(=O)C=C[C@]4(C)[C@@]3(F)[C@@H](O)C[C@@]21C [Isoflupredone acetate],1.014 ± 0.0048
3,Cc1oncc1C(=O)Nc1ccc(C(F)(F)F)cc1 [Leflunomide],1.23 ± 0.054
4,CCOC(=O)[C@H](CCc1ccccc1)N[C@H]1CCc2ccccc2N(CC(=O)O)C1=O [Benazepril hydrochloride],0.964 ± 0.087
5,Nc1nc(NC2CC2)c2ncn([C@H]3C=C[C@@H](CO)C3)c2n1 [Abacavir Sulfate],1.04 ± 0.034
6,CC(=O)c1ccc2c(c1)N(CCCN(C)C)c1ccccc1S2 [Acetopromazine maleate salt],0.969 ± 0.02
7,Cc1c(-c2ccccc2)oc2c(C(=O)OCCN3CCCCC3)cccc2c1=O [Flavoxate hydrochloride],1.06 ± 0.02
8,CCN(CC)CCCC(C)Nc1c2ccc(Cl)cc2nc2ccc(OC)cc12 (stereo not given) [Quinacrine dihydrochloride hydrate],0.971 ± 0.021
9,Cn1c([N+](=O)[O-])cnc1COC(N)=O [Ronidazole],1.02 ± 0.016
10,CC(C)(C)NCC(O)COc1cccc2c1CC(O)C(O)C2 (stereo not given) [Nadolol],0.908 ± 0.02
11,CCn1cc(C(=O)O)c(=O)c2cc(F)c(N3CCN(C)CC3)cc21 [Pefloxacine],1.01 ± 0.018
12,CC(C)(C)NC[C@H](O)c1ccc(O)c(CO)c1 [Levalbuterol hydrochloride],0.998 ± 0.031
13,c1ccc2[nH]c(-c3cscn3)nc2c1 [Tiabendazole],1.04 ± 0.02
14,Nc1ccc(S(=O)(=O)Nc2nccs2)cc1 [Sulfathiazole],0.957 ± 0.019
15,N#Cc1ccc(C(c2ccc(C#N)cc2)n2cncn2)cc1 [Letrozole],0.938 ± 0.014
16,CC(C)NNC(=O)c1ccncc1 [Iproniazide phosphate],0.9788 ± 0.0054
17,O=C(O)c1cc(/N=N/c2ccc(S(=O)(=O)Nc3ccccn3)cc2)ccc1O [Sulfasalazine],0.999 ± 0.034
18,CN(C)[C@@H]1C(O)=C(C(N)=O)C(=O)[C@@]2(O)C(O)=C3C(=O)c4c(O)ccc(Cl)c4[C@@](C)(O)[C@H]3C[C@@H]12 [Chlortetracycline hydrochloride],0.9692 ± 0.0065
19,CCOCCn1c(N2CCCN(C)CC2)nc2ccccc21 [Emedastine],0.9917 ± 0.0031
20,C[N+](C)(C)CCOC(N)=O [Carbachol],1.01 ± 0.047

row,Compound,pronephric angle neck segment
1,CCC(=O)O[C@]1(C(=O)SCF)[C@H](C)C[C@H]2[C@@H]3C[C@H](F)C4=CC(=O)C=C[C@]4(C)[C@@]3(F)[C@@H](O)C[C@@]21C [Fluticasone propionate],1.04 ± 0.079
2,O=c1[nH]c(=O)n([C@H]2C[C@H](O)[C@@H](CO)O2)cc1F [Floxuridine],1.05 ± 0.016
3,CCCc1nc2c(C)cc(-c3nc4ccccc4n3C)cc2n1Cc1ccc(-c2ccccc2C(=O)O)cc1 [Telmisartan],1.16 ± 0.046
4,Cn1c(=O)c2nc[nH]c2n(C)c1=O [Theophylline monohydrate],1 ± 0.011
5,CNCCC(Oc1ccc(C(F)(F)F)cc1)c1ccccc1 (stereo not given) [Fluoxetine hydrochloride],1.04 ± 0.054
6,CCCNC(=O)NS(=O)(=O)c1ccc(Cl)cc1 [Chlorpropamide],1.051 ± 0.0085
7,NCC[C@H](O)C(=O)N[C@@H]1C[C@H](N)[C@@H](O[C@H]2O[C@H](CN)[C@@H](O)[C@H](O)[C@H]2O)[C@H](O)[C@H]1O[C@H]1O[C@H](CO)[C@@H](O)[C@H](N)[C@H]1O [Amikacin hydrate],1.04 ± 0.02
8,CCCCc1nc(Cl)c(CO)n1Cc1ccc(-c2ccccc2-c2nnn[nH]2)cc1 [Losartan],1.04 ± 0.044
9,CCCNC(C)C(=O)Nc1ccccc1C (stereo not given) [Prilocaine hydrochloride],1.02 ± 0.081
10,OCCN1CCN(CC/C=C2/c3ccccc3Sc3ccc(Cl)cc32)CC1 [Zuclopenthixol dihydrochloride],1.01 ± 0.039
11,CC(=O)SCC(Cc1ccccc1)C(=O)NCC(=O)OCc1ccccc1 (stereo not given) [Racecadotril],1.365 ± 0.013
12,CC1=C(C(=O)O)N2C(=O)[C@@H](NC(=O)[C@H](N)c3ccc(O)cc3)[C@H]2SC1 [Cefadroxil],0.923 ± 0.049
13,NS(=O)(=O)c1cc(Cl)c(Cl)c(S(N)(=O)=O)c1 [Dichlorphenamide],0.941 ± 0.041
14,CCS(=O)(=O)CCn1c([N+](=O)[O-])cnc1C [Tinidazole],1.02 ± 0.037
15,O=c1[nH]cc(F)c(=O)[nH]1 [5-fluorouracil],1.024 ± 0.0061
16,CC(C)(C)NC[C@@H](O)COc1cccc2c1CCCC2=O [(+) -Levobunolol hydrochloride],1.03 ± 0.015
17,CC(N)CCCC(C)(C)O (stereo not given) [Heptaminol hydrochloride],0.971 ± 0.023
18,COc1ccc(C(=O)NCc2ccc(OCCN(C)C)cc2)cc1OC [Itopride],1.06 ± 0.055
19,CC(C)(C)NCC(O)c1cc(O)cc(O)c1 (stereo not given) [Terbutaline hemisulfate],1.01 ± 0.039
20,CCN(CC)C(=O)N1CCN(C)CC1 [Diethylcarbamazine citrate],1.05 ± 0.02
